Among the data in publication PMC7862700, “An all-to-all approach to the identification of sequence-specific readers for epigenetic DNA modifications on cytosine” are binding signal values, retold here.

Assay in all cases: DAPPL (digital affinity profiling via proximity ligation, sequencing); 10 mM Tris-HCl pH 7.5, 50 mM NaCl, 1 mM DTT, 4% glycerol, room temperature, 30 min; GST-TFs on glutathione beads, 16-mer random dsDNA library, 0.1% formaldehyde crosslink after washing; high values mean tight binding
Common to all, as to settings: protein: recombinant; tags: N-terminal GST; dsDNA, one strand shown

In test [1] the target is T1, FLI1 (Homo sapiens, UniProt Q01543 1-452).
T1 sequence: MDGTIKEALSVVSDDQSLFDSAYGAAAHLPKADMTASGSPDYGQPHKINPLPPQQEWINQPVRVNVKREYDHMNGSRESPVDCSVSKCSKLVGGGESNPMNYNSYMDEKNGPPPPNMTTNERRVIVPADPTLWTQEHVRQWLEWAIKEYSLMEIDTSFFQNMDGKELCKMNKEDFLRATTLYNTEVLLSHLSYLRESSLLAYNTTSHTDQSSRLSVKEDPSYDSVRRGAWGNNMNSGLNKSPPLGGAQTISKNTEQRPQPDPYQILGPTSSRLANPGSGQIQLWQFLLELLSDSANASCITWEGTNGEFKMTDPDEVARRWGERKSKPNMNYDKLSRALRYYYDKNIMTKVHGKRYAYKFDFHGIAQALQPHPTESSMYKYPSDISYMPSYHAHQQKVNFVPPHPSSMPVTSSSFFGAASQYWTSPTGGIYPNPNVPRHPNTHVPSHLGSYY
Summed up:
(§1)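 In yeast, human transcription factors were expressed with a GST fusion, then pulled down on glutathione beads and given DNA barcodes. Pooled with a tag-only sample, they were exposed to 200 nmole of a 16-mer random double-stranded DNA library (Tris/NaCl/DTT/glycerol buffer, room temperature, 30 min), washed, crosslinked with 0.1% formaldehyde, proximity-ligated using BsaI/T4 ligase for 1 h at 37 °C, PCR-amplified and read on an Illumina NextSeq500. Each hexamer's frequency of reads for a factor, divided by the matching frequency for the tag-only sample, gives the binding signal.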

Test [2] has as its target T2, ELK1 (Homo sapiens, UniProt P19419 1-428).
T2 sequence: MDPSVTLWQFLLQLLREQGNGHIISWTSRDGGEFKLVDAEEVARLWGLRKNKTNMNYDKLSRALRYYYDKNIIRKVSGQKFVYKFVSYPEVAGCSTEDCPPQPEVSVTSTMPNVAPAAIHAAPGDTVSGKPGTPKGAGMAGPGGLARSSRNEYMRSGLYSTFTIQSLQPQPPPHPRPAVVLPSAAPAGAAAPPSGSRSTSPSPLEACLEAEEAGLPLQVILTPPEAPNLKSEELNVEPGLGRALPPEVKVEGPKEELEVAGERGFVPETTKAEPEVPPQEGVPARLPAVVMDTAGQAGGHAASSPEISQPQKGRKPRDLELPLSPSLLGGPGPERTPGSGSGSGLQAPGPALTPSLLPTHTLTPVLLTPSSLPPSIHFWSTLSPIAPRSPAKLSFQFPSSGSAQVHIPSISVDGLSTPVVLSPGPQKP
The method in brief: as §1

Test [3] concerns the target T3, GABPA (Homo sapiens, UniProt Q06546 1-454).
T3 sequence: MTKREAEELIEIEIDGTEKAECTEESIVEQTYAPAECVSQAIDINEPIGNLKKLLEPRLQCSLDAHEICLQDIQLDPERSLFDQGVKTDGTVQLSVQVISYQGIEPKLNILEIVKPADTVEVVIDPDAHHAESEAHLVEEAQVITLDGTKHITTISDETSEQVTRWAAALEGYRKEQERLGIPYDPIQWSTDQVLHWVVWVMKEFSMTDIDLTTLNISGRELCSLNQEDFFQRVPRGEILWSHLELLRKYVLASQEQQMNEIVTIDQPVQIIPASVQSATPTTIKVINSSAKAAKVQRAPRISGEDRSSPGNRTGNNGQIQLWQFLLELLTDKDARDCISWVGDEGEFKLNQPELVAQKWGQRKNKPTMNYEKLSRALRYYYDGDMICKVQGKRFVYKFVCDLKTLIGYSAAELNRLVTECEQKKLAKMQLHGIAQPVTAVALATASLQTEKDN
The method in brief:
as §1

In test [4] the target is T4, ERG (Homo sapiens, UniProt P11308 1-479).
T4 sequence: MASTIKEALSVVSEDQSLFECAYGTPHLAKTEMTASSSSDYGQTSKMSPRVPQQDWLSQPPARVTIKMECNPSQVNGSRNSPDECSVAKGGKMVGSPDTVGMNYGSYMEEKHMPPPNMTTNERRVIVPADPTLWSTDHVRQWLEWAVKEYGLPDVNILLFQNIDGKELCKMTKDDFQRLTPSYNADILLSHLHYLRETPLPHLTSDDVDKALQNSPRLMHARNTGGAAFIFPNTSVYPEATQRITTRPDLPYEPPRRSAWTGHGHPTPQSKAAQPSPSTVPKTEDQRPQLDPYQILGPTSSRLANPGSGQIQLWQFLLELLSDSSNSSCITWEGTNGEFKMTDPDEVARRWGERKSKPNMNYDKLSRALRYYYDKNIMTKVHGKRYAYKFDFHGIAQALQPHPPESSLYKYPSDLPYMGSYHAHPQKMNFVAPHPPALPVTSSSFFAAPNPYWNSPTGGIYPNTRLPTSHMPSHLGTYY
Summed up: as §1

For test [5], the target named is ELF1 (Homo sapiens, UniProt P32519 1-619). Summed up: as §1
The target of test [6] is T5, EHF (Homo sapiens, UniProt Q9NZC4 1-300).
T5 sequence: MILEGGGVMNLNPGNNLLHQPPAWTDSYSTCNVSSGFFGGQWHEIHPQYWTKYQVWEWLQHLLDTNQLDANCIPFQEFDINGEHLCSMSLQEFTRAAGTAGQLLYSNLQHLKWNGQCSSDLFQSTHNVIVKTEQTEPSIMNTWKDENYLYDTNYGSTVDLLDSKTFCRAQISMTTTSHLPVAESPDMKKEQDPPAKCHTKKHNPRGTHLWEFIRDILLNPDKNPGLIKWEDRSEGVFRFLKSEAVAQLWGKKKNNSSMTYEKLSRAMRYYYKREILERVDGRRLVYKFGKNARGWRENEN
The method in brief:
as §1

In test [7] the target is SPI1 (Homo sapiens, UniProt P17947 1-270). The method in brief:
as §1

Test [8] deals with SPIB (Homo sapiens, UniProt Q01892 1-262). The method in brief: as §1
Test [9] has as its target T6, ELK3 (Homo sapiens, UniProt P41970 1-407).
T6 sequence: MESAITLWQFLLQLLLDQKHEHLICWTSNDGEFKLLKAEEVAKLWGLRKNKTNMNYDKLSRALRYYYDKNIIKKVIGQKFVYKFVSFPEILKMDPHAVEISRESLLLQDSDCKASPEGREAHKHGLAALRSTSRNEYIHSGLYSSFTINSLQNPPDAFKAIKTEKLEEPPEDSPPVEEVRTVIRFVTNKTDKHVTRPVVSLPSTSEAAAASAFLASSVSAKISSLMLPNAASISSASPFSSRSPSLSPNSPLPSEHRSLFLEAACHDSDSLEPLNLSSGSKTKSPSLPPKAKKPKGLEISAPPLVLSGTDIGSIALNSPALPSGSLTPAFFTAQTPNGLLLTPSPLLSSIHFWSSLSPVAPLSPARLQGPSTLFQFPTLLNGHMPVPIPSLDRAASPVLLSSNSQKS
Summed up:
as §1

Sequence of SPIB (Q01892 whole entry): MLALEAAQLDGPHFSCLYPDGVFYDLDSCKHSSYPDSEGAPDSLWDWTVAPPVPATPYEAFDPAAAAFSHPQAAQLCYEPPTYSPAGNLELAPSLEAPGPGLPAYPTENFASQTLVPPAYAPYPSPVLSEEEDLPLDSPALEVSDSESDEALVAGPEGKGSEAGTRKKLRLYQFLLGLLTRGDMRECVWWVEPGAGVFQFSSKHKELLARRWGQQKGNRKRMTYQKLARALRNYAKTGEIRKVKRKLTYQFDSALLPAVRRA
Sequence of ELF1 (P32519 whole entry): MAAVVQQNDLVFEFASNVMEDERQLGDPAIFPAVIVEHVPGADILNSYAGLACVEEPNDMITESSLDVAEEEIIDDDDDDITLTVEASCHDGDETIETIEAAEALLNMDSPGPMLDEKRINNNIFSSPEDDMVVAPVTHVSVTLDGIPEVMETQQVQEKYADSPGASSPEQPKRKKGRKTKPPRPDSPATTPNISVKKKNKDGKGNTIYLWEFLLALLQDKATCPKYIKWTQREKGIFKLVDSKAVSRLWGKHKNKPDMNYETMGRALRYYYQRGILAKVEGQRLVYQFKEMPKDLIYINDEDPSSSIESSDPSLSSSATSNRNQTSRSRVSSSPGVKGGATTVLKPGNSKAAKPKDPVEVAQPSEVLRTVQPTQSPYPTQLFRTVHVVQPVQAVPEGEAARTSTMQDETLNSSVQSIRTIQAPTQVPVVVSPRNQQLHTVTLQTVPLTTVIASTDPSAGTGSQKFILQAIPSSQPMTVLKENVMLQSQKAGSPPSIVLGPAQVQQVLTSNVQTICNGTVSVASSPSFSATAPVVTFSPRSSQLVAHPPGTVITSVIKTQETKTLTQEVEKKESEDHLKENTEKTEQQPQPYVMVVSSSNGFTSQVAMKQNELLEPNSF

For the sequence TTAATT, the binding signal in [1] is 1.38 fold enrichment (6-mer frequency, TF over GST control); in test [2], 1.34 fold enrichment (6-mer frequency, TF over GST control); in test [3], 1.42 fold enrichment (6-mer frequency, TF over GST control); in [4], 1.32 fold enrichment (6-mer frequency, TF over GST control); in test [5], 1.37 fold enrichment (6-mer frequency, TF over GST control); in test [6], 1.39 fold enrichment (6-mer frequency, TF over GST control). Further, the binding signal in test [7] is 1.38 fold enrichment (6-mer frequency, TF over GST control); in test [8] it was 1.36 fold enrichment (6-mer frequency, TF over GST control); in test [9], 1.54 fold enrichment (6-mer frequency, TF over GST control).

ACAATA: the binding signal is 1.13 fold enrichment (6-mer frequency, TF over GST control) in [1]; 1.12 fold enrichment (6-mer frequency, TF over GST control) in [2]; 1.29 fold enrichment (6-mer frequency, TF over GST control) in [3]; 1.13 fold enrichment (6-mer frequency, TF over GST control) in [4]; 1.1 fold enrichment (6-mer frequency, TF over GST control) in test [5]; 1.16 fold enrichment (6-mer frequency, TF over GST control) in [6]. In addition, the binding signal in test [7] is 1.16 fold enrichment (6-mer frequency, TF over GST control); in [8], 1.2 fold enrichment (6-mer frequency, TF over GST control); in [9], 1.23 fold enrichment (6-mer frequency, TF over GST control).

For the sequence ACTGAT, the binding signal was 1.22 fold enrichment (6-mer frequency, TF over GST control) in [1]; 1.31 fold enrichment (6-mer frequency, TF over GST control) in test [2]; 1.27 fold enrichment (6-mer frequency, TF over GST control) in test [3]; 1.3 fold enrichment (6-mer frequency, TF over GST control) in [4]; 1.28 fold enrichment (6-mer frequency, TF over GST control) in test [5]; 1.27 fold enrichment (6-mer frequency, TF over GST control) in test [6]. Moreover, the binding signal in test [7] was 1.31 fold enrichment (6-mer frequency, TF over GST control); in test [8] it was 1.19 fold enrichment (6-mer frequency, TF over GST control); in test [9], 1.26 fold enrichment (6-mer frequency, TF over GST control).

For ATATCT, the binding signal is 1.25 fold enrichment (6-mer frequency, TF over GST control) in test [1]; 1.19 fold enrichment (6-mer frequency, TF over GST control) in [2]; 1.26 fold enrichment (6-mer frequency, TF over GST control) in [3]; 1.21 fold enrichment (6-mer frequency, TF over GST control) in [4]; 1.21 fold enrichment (6-mer frequency, TF over GST control) in [5]; 1.17 fold enrichment (6-mer frequency, TF over GST control) in test [6]. The binding signal in test [7] is 1.16 fold enrichment (6-mer frequency, TF over GST control); in [8], 1.21 fold enrichment (6-mer frequency, TF over GST control); in test [9], 1.15 fold enrichment (6-mer frequency, TF over GST control).

For TCACTT, the binding signal in test [1] is 1.56 fold enrichment (6-mer frequency, TF over GST control); in test [2] it was 1.78 fold enrichment (6-mer frequency, TF over GST control); in test [3] it was 1.52 fold enrichment (6-mer frequency, TF over GST control); in test [4] it was 1.8 fold enrichment (6-mer frequency, TF over GST control); in [5], 1.66 fold enrichment (6-mer frequency, TF over GST control); in test [6], 1.67 fold enrichment (6-mer frequency, TF over GST control). In addition, the binding signal in [7] is 2.11 fold enrichment (6-mer frequency, TF over GST control); in test [8] it was 1.82 fold enrichment (6-mer frequency, TF over GST control); in [9], 1.69 fold enrichment (6-mer frequency, TF over GST control).

For the sequence TATACA, the binding signal in test [1] was 1.32 fold enrichment (6-mer frequency, TF over GST control); in [2] it was 1.29 fold enrichment (6-mer frequency, TF over GST control); in [3] it was 1.42 fold enrichment (6-mer frequency, TF over GST control); in test [4] it was 1.39 fold enrichment (6-mer frequency, TF over GST control); in test [5] it was 1.27 fold enrichment (6-mer frequency, TF over GST control); in test [6], 1.35 fold enrichment (6-mer frequency, TF over GST control). Further, the binding signal in test [7] was 1.32 fold enrichment (6-mer frequency, TF over GST control); in test [8], 1.22 fold enrichment (6-mer frequency, TF over GST control); in test [9], 1.47 fold enrichment (6-mer frequency, TF over GST control).

Regarding ATTTAA, the binding signal is 1.24 fold enrichment (6-mer frequency, TF over GST control) in test [1]; 1.12 fold enrichment (6-mer frequency, TF over GST control) in test [2]; 1.14 fold enrichment (6-mer frequency, TF over GST control) in test [3]; 1.14 fold enrichment (6-mer frequency, TF over GST control) in test [4]; 1.22 fold enrichment (6-mer frequency, TF over GST control) in test [5]; 1.2 fold enrichment (6-mer frequency, TF over GST control) in test [6]. In addition, the binding signal in test [7] was 1.16 fold enrichment (6-mer frequency, TF over GST control); in [8], 1.15 fold enrichment (6-mer frequency, TF over GST control); in test [9], 1.28 fold enrichment (6-mer frequency, TF over GST control).

For AATTAA, the binding signal was 1.26 fold enrichment (6-mer frequency, TF over GST control) in test [1]; 1.2 fold enrichment (6-mer frequency, TF over GST control) in test [2]; 1.22 fold enrichment (6-mer frequency, TF over GST control) in test [3]; 1.26 fold enrichment (6-mer frequency, TF over GST control) in test [4]; 1.27 fold enrichment (6-mer frequency, TF over GST control) in test [5]; 1.22 fold enrichment (6-mer frequency, TF over GST control) in test [6]. The binding signal is 1.26 fold enrichment (6-mer frequency, TF over GST control) in test [7]; 1.21 fold enrichment (6-mer frequency, TF over GST control) in [8]; 1.31 fold enrichment (6-mer frequency, TF over GST control) in [9].
